We go through 16 compounds from PubChem BioAssay.

The list shows a part of the results. Values without a mark were called inactive. Activity calls are given as the source filed them.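 The calls were made as follows: active = mean inhibition across four replicates of at least 40 percent at the single tested concentration; inactive = the rest.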

The assay in a line: HIF-2a driven luciferase blockers, single dose – luminescence, 786-0 RCC cells, confirmation (AID 651580). The following applies: HIF-2a luciferase reporter luminescence, overnight, at 18.8 µM, hits give high values.
Regarding `COCC(C)n1c(C)cc(C(=O)COc2ccc(C)nc2[N+](=O)[O-])c1C` (stereo unspecified), the inhibition – broadly, the relative decrease from the control value, in per cent – is 55% (active).
Then `Cc1cc(Cl)c(S(=O)(=O)Nc2ccc3c(c2)OCCO3)cc1OCC(N)=O`, with 46.5% (active); and `CN(C)CCNC(=O)c1cccc(-c2cnc3c(NC=O)cc(-c4cccc(C(F)(F)F)c4)cn23)c1`, with 8.84%.
Regarding `CCN1CCC(O)(/C=C/c2ccc(C)cc2)C(C(=O)/C=C/c2ccc(C)cc2)C1` (stereo unspecified), the inhibition is 5.88%.
In the case of `O=C(CN1CCN(C2CCS(=O)(=O)C2)CC1)N1N=C(c2ccc(Cl)cc2)CC1c1ccco1` (stereo unspecified), the inhibition is -11%.
Then `O=C(CCl)N(Cc1cccc([N+](=O)[O-])c1)c1cccc(Cl)c1`, with 62.8% (active).
As for `O=C1C=C(c2ccc(Cl)cc2)C(=O)N1Nc1ccccc1`, the figure is 95.2% (active); as for `Cc1c(CCC(=O)O)c(=O)oc2cc3occ(-c4ccccc4)c3cc12`, 68.1% (active).
As to `COc1ccc(CC(N)c2csc(NC(=O)Nc3ccc(C(C)C)cc3)n2)cc1` (stereo unspecified), the inhibition is 3.55%.
Take `CC(C)(C)c1cc(C(=O)N/N=C/c2ccc([N+](=O)[O-])s2)n[nH]1`: the inhibition was 74.6% (active).
As for `Cc1nnnn1/C(=C\c1ccccc1)C(=O)OCC(=O)N1CC2(C)CC1CC(C)(C)C2` (stereo unspecified), the figure is 62% (active); as for `Cc1cc(-c2n[nH]c(=S)n2/N=C/C(Br)=C/c2ccccc2)n[nH]1`, 22.8%.
As for `Cc1ccc(NC(=S)NC(NC(=O)Cc2cccc3ccccc23)C(Cl)(Cl)Cl)cc1` (stereo unspecified), the figure is -32.9%; as for `Cc1cccc(C(=O)Nc2ccc(CC(=O)O)cc2)c1`, 53% (active); as for `COC(=O)CCNc1ccc2c(c1)OCCO2`, 50.7% (active).
As for `Cc1coc2c(O)cc3c(c12)OC1(N2CCCCC2)C(=O)NCCCC31` (stereo unspecified), the figure is 1.41%.
